PLCb3 inh: human PLC-beta3 inhibitors, primary screen, biochemical, fluorescence; inhibition, % at 12.2 µM; Purified PLC-beta3, fluorogenic substrate; hit rate 0.18% among 370,000; 1-phosphatidylinositol 4,5-bisphosphate phosphodiesterase beta-3 (Homo sapiens), Q01970; in the data active means inhibition above about 11%
proKLK7 act: proKLK7 zymogen activators, primary screen, biochemical, fluorescence intensity; hit rate 0.9% among 370,000; purified proKLK7, EDANS-DABCYL substrate fluorescence; 100% is mature enzyme control, 0% vehicle; AID 652039, 2013; Kallikrein-7 (Homo sapiens), P49862; activation, % at 7 µM;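 active means activation above the mean of all tested compounds plus 3 SD, computed per campaign excluding outliers beyond control limits, cut at about 13% in these data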
Target sequence (P49862 whole entry, looked up): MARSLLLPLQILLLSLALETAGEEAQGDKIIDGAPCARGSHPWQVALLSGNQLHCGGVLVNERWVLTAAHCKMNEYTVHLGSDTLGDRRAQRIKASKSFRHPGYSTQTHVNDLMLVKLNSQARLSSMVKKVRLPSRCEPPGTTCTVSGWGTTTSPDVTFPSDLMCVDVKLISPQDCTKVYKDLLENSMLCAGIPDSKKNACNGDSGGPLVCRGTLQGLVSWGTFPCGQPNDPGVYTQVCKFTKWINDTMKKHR
PLCg1 inh: PLC-gamma1 enzyme inhibitors, primary screen, biochemical, fluorescence, purified enzyme. AID 720700, 2013. fluorogenic substrate. 1-phosphatidylinositol 4,5-bisphosphate phosphodiesterase gamma-1 (Homo sapiens), P19174. hit rate 0.84% among 370,000. inhibition, % at 12.2 µM; in the data active means inhibition above about 9.5%
ADAM17 inh: ADAM17 inhibitors, primary screen, biochemical, QFRET; Disintegrin and metalloproteinase domain-containing protein 17 (Homo sapiens), P78536; recombinant ADAM17, EDANS/DABCYL FRET peptide cleavage; hit rate 0.83% among 370,000; inhibition, % at 6.95 µM;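 active means inhibition above the mean of compounds lying between control limits plus 3 SD, set per campaign, cut at about 8.5% in these data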
ADAM10 inh: human ADAM10 inhibitors, primary screen, biochemical, QFRET, HTS | Disintegrin and metalloproteinase domain-containing protein 10 (Homo sapiens), O14672 | hit rate 0.62% among 370,000 | recombinant ADAM10, EDANS/DABCYL FRET peptide cleavage, 3 h | inhibition, % at 7 µM;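 active means inhibition above a per-campaign cutoff equal to the mean of compounds falling between control-based bounds plus 3 SD, cut at about 20% in these data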
ADAM10 confirm: human ADAM10 inhibitors, confirmation, biochemical, QFRET, triplicate. shares compounds with ADAM10 inh. ADAM10 QFRET peptide cleavage, EDANS fluorescence. inhibition, % at 6.95 µM. hit rate 1% among 2,100. AID 743208, 2013;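 active means inhibition above about 20% chosen separately for each screening run, limit read from the data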
ADAM17 counter: ADAM17 inhibitors, counter-screen for ADAM10 exosite inhibitor project, biochemical, QFRET, high throughput. shares compounds with ADAM10 inh. ADAM17 QFRET peptide cleavage, EDANS fluorescence. inhibition, % at 6.95 µM. hit rate 0.5% among 2,100. AID 743214, 2013;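 active means mean triplicate inhibition above the solvent-only control wells' mean plus 3 SD, cut at about 12% in these data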
ADAM10 ctr: ADAM10 inhibitors, counter-screen for ADAM17 exosite inhibitor project, biochemical, FRET, human ADAM10; hit rate 47% among 2,900; inhibition, % at 6.95 µM; shares compounds with ADAM17 inh; AID 743256, 2014; recombinant ADAM10, EDANS/DABCYL FRET peptide cleavage, 3 h;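 active means mean inhibition over the triplicate runs exceeds the activity threshold set in the earlier primary screen, cut at about 20% in these data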
ADAM17 confirm: ADAM17 inhibitors, hit retest, confirmation, biochemical, QFRET peptide cleavage; shares compounds with ADAM17 inh; AID 743257, 2014; hit rate 65% among 2,900; recombinant ADAM17, EDANS/DABCYL QFRET peptide cleavage; inhibition, % at 6.95 µM;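 active means mean inhibition across replicates above the hit cutoff set in the primary screen, cut at about 8.5% in these data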
Hits are given with their value; n = inactive; x = not tested or not shown. An excerpt weighted towards active compounds, which were near 2.9% of everything screened.

SMILES | PLCb3 inh | proKLK7 act | PLCg1 inh | ADAM17 inh | ADAM10 inh | ADAM10 confirm | ADAM17 counter | ADAM10 ctr | ADAM17 confirm
COc1cc2c(cc1OC)CN(CC(=O)NC(=O)NC(C)(C)C)CC2 | n | n | n | n | n | x | x | x | x
CC(C)c1ccc(S(=O)(=O)Nc2ccc(SC(F)F)cc2)cc1 | n | n | n | 19.4 | 41.0 | n | n | 25.5 | 15.3
CC(C)(C)NC(=O)C(c1c[nH]c2ccccc12)N(C(=O)Cn1nnc(-c2ccc(F)cc2)n1)c1cccc(O)c1 (stereo not drawn) | n | n | n | 14.1 | 28.4 | n | n | 32.4 | 18.6
CCc1nc2ccc(C(=O)N3CCN(S(=O)(=O)CC)CC3)cn2c1N(C)Cc1cccs1 | n | n | n | n | n | x | x | x | x
CCN(CC)c1ccc(NC(=O)COC(=O)CSc2ccc(Br)cc2C)cc1 | n | n | n | 20 | 26 | n | n | 41 | 23
Oc1ccc(CNc2ccccc2Br)c2cccnc12 | n | x | n | n | n | x | x | x | x
COc1cc(S(=O)(=O)N2CCOCC2)ccc1NC(=O)COC(=O)c1ccc(Cl)nc1 | n | n | n | n | n | x | x | x | x
Cc1ccc(S(=O)(=O)N(Cc2ccc(Cl)cc2)c2ccccc2C(=O)NCc2ccco2)cc1 | n | n | n | 11 | 22 | n | n | n | 12
N#Cc1cccc(NC(=O)c2cc(C3CCCCN3C(=O)c3ccccn3)on2)c1 (stereo not drawn) | n | n | n | n | n | x | x | x | x
COc1ccc(OC)c(-c2csc(NC(=O)CSc3ccc([N+](=O)[O-])cc3)n2)c1 | n | n | n | 11.4 | 22.7 | n | n | 29.0 | 12.6
C=CC(=O)Nc1cccc(Oc2cc(Cl)nc3[nH]ccc23)c1 | n | n | n | 10.9 | 20.8 | n | n | n | 10.1
CC(C)(C)OC(=O)NCCCCCNC(=O)c1ncn(Cc2ccccc2)c1C(=O)NCCCCCNC(=O)OC(C)(C)C | n | n | n | 13 | 20 | n | n | 31 | 16
C[C@@H]1CN([C@H](C)CO)C(=O)c2cc(NC(=O)Nc3ccc(C(F)(F)F)cc3)ccc2O[C@H]1CN(C)S(=O)(=O)c1ccccc1 | n | n | n | 11 | 28 | n | n | 28 | 16
CCO[C@H]1OC(C(=O)N2CCN(Cc3ccc4c(c3)OCO4)CC2)=C[C@@H](c2ccc(Br)cc2)[C@@H]1CCCO | n | n | n | 9.2 | 24.5 | n | n | n | n
O=C(Cn1c(-c2cncs2)nc2ccccc21)NCc1cccs1 | n | n | n | n | n | x | x | x | x
COc1ccc(Oc2c(C)oc3c(CN4CCOCC4)c(O)ccc3c2=O)cc1 | n | n | n | n | n | x | x | x | x
Cc1noc(C)c1COc1ccc(C(=O)OCC(=O)Nc2cccc(S(=O)(=O)N3CCOCC3)c2)cc1 | n | n | n | 11.3 | 24.5 | n | n | 29.0 | 13.3
CC(C)(C)OC(=O)[C@H](Cc1ccccc1)NC(=O)c1nc[nH]c1C(=O)NC1CCN(C(=O)OC(C)(C)C)CC1 | n | n | n | 11 | 24 | n | n | 50 | 23
CCOC(=O)c1c(C)[nH]c(C)c1S(=O)(=O)N1CCN(c2cccc(C)c2)C(C)C1 (stereo not drawn) | n | n | n | 9.1 | 20 | n | n | n | n
CCn1nc([N+](=O)[O-])c(C(C#N)c2nc3cc(C(F)(F)F)ccc3s2)c(Cl)c1=O (stereo not drawn) | n | n | n | 11 | 28 | n | n | 23 | 14
COc1ccc(S(=O)(=O)N(CC(=O)Nc2ccc(S(=O)(=O)N3CCOCC3)cc2)Cc2ccc(F)cc2)cc1 | n | n | n | 9.4 | 31.9 | n | n | 41.2 | 16.5
COC(=O)[C@]12C[C@H](CC(=O)N3CCC(c4ccccc4)CC3)C(=O)N(Cc3ccco3)C1=C[C@H](C(C)C)O[C@@H]2C1CC1 | n | n | n | n | n | x | x | x | x
O=C(COC(=O)Cc1c[nH]c2ccccc12)Nc1cccc(Br)c1 | n | n | n | 11 | 26 | n | n | n | 8.9
O=S(=O)(NCCS(=O)(=O)N1CCN(c2ccc(F)cc2)CC1)c1ccccc1 | n | n | n | n | n | x | x | x | x
CCOc1ccccc1NC1=CC(=O)CC(c2ccccc2)C1 (stereo not drawn) | n | n | n | 10.2 | 21.7 | n | n | n | n
SMILES | PLCb3 inh | proKLK7 act | PLCg1 inh | ADAM17 inh | ADAM10 inh | ADAM10 confirm | ADAM17 counter | ADAM10 ctr | ADAM17 confirm
CC(C)C[C@H](NC(=O)c1nc[nH]c1C(=O)NC1CCN(C(=O)OC(C)(C)C)CC1)C(=O)OCc1ccccc1 | n | n | n | 16 | 37 | n | n | 29 | 16
COc1ccccc1C=C1SC(=S)NC1=O | n | n | n | n | n | x | x | x | x
CCc1cc2c(=O)c(-c3nc4ccccc4n3C)coc2c(CN2CCN(C)CC2)c1O | n | n | n | n | n | x | x | x | x
CCCCNC(=O)C1(C(=O)C2CC2)CC(c2ccccc2C(F)(F)F)=NO1 (stereo not drawn) | n | n | n | n | n | x | x | x | x
Cc1ccc(S(=O)(=O)N(C)C[C@H]2Oc3cc(Br)ccc3S(=O)(=O)N([C@H](C)CO)C[C@H]2C)cc1 | n | n | n | 17.0 | 30.6 | n | n | n | n
C[C@H]1CN(c2ccc(N3CCN(C(=O)OC(C)(C)C)C[C@@H]3C)cc2C#N)CCN1Cc1ccccc1 | n | n | n | n | n | x | x | x | x
O=C1OC(c2ccccc2)(c2ccccc2)c2ccccc21 | n | n | n | n | n | x | x | x | x
COc1ccccc1C(=O)NC(=O)COC(=O)c1ccc([N+](=O)[O-])cc1 | n | n | n | n | n | x | x | x | x
COc1cc(C(=O)Nc2ccc(S(=O)(=O)N3CCc4ccccc43)cc2)cc(OC)c1OC | n | n | n | 11 | 26 | n | n | 26 | 16
Cc1onc(-c2ccccc2)c1C(=O)OCC(=O)Nc1ccc(OC(F)(F)F)cc1 | n | n | n | 9.4 | 24.8 | n | n | 32.6 | 17.2
O=C(CNc1ccc2c(c1)OCO2)N/N=C\c1ccccc1Cl | n | n | n | n | n | x | x | x | x
C=CCn1c(Cc2cccs2)nnc1SCC(=O)Nc1ccc2c(c1)OCO2 | n | n | n | n | n | x | x | x | x
